From PubChem BioAssay
Hits are enriched below; roughly 0.92% of the tested compounds scored in any of these assays.
RPL19A-GFP yeast = RPL19A-GFP expression modulators in yeast, primary screen, cell-based, S. cerevisiae, multiplex flow cytometry, MLPCN; S. cerevisiae RPL19A-GFP strain, 3 h; hits give low values; percent response vs DMSO, % at 10 µM; 0.3% of 330,000 active;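 active = percent response vs DMSO below 50%; inconclusive = fewer than 70 events counted for the yeast strain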;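 also: median channel GFP fluorescence of the barcoded RPL19A-GFP strain; ratio of sample median GFP to plate DMSO average so 100% = DMSO; lower means less RPL19A-GFP as with rapamycin TOR inhibition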
CIT2-GFP yeast = modulators of CIT2-GFP expression in yeast, primary screen, S. cerevisiae, GFP fusion, multiplex flow cytometry, MLPCN library; S. cerevisiae CIT2-GFP strain, 3 h; 100 means same as DMSO wells; GFP response vs DMSO, % at 10 µM; 0.065% of 320,000 active;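 active = GFP response relative to DMSO above a set limit, near the screen mean plus 3 SD, cut at about 150% in these data; inconclusive = Fewer than 70 cells measured for a yeast strain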;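 also: ratio of well median GFP fluorescence to mean of DMSO wells on the plate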
AGP1 TOR yeast = modulators of AGP1-GFP expression in yeast TOR pathway, primary screen, cell-based, multiplex flow cytometry, S. cerevisiae, MLPCN library | GFP response vs DMSO, % at 10 µM | 3 h; GFP as percent of DMSO wells | 0.02% of 320,000 active;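 active = GFP response relative to DMSO above a set limit, near screen average plus 3 SD, cut at about 150% in these data; inconclusive = fewer than 70 cells counted for the yeast strain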;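 also: median GFP channel fluorescence of the gated AGP1 strain per well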
LAP4-GFP MLPCN = modulators of LAP4-GFP expression in yeast, primary screen, S. cerevisiae, multiplex flow cytometry, MLPCN library; AID 2023, 2009; 3 h; median GFP as percent of DMSO wells; GFP response vs DMSO, % at 10 µM; 0.34% of 320,000 active;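 active = GFP response vs DMSO above a set limit, about the screen mean plus 3 SD, cut at about 150% in these data; inconclusive = under 70 cell events counted for the yeast strain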
MEP2-GFP yeast = modulators of MEP2-GFP levels in yeast, primary screen, S. cerevisiae, multiplex flow cytometry, MLPCN library; 0.51% of 330,000 active; S. cerevisiae MEP2-GFP strain, 3 h; 100% = DMSO control level; GFP response vs DMSO, % at 10 µM;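 active = GFP response versus DMSO above a set limit, roughly screen mean plus 3 SD, cut at about 180% in these data; inconclusive = fewer than 70 cells counted for a yeast strain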;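 also: median GFP fluorescence of the barcode-gated MEP2-GFP cells per well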
An asterisk follows results filed as active; ? = inconclusive; . = no result given; [ ] = remark or other dose.

SMILES	RPL19A-GFP yeast	CIT2-GFP yeast	AGP1 TOR yeast	LAP4-GFP MLPCN	MEP2-GFP yeast
COCCn1c(SCC(=O)Nc2ccccc2)nnc1-c1ccoc1C	54	?	?	74	234*[may fluoresce violet]
CCOc1ccc(-c2nnc(-c3ccc(OC)cc3)o2)cc1	102	78	88	95	92
C/C(=N\NC(=O)c1ccccc1Cl)c1ccccn1	99	106	105	98	95
O=C(NC1CCCC1)c1ccc(Cl)c(S(=O)(=O)N2CCOCC2)c1	56	?	?	88	636*[may fluoresce violet]
CCCCCCCCOc1ccc(C2OC34CCCCC3C(C#N)(C#N)C2(C#N)C(=N)O4)cc1 (stereo unspecified)	49*[may fluoresce violet]	?	29	84	376*[may fluoresce violet]
COc1ccc(C(C(=O)NC(C)(C)C)N(C(=O)CCC(=O)Nc2cc(C)on2)c2ccc(C)c(C)c2)cc1 (stereo unspecified)	57	?	?	86	319*[may fluoresce violet]
CCOC(=O)c1c(C)[nH]c(C)c1C(=O)COC(=O)/C=C/c1cccc(C(F)(F)F)c1	97	93	86	95	99
CCC(c1nnnn1Cc1ccccc1)N(Cc1ccco1)Cc1cc2cc(OC)ccc2[nH]c1=O (stereo unspecified)	68	?	.	89	180*[may fluoresce violet]
O=C(/C(=C/O)N=Nc1ccc(Cl)cc1)c1ccncc1	64	68	78	203*	122
COc1cccc(/C=N/Nc2nc(Nc3ccc([N+](=O)[O-])cc3)nc(N3CCCC3)n2)c1O	102	102	106	105	108
CCC(=O)N1CCc2cc(Br)cc(S(=O)(=O)N3CCC(C(=O)NC(C)(C)C)CC3)c21	101	104	104	98	101
CCc1nnc(NC(=O)c2ccc3ccccc3n2)s1	106	81	86	100	111
CC(CNc1ccccc1O)C(=O)O (stereo unspecified)	102	98	95	84	84
COc1ccccc1CNS(=O)(=O)c1cc(C(=O)NCC2CCCO2)c(Cl)cc1Cl (stereo unspecified)	101	112	108	103	105
CCOc1ccc(NC(=O)NCCCN2CCCC2)cc1	39*[may fluoresce violet]	?	?	95	251*[may fluoresce violet]
O=C(Nc1cccc(F)c1)c1ccc(-c2ccccc2Cl)o1	108	93	96	115	102
c1cncc(Nc2nc(-c3cccnc3)cs2)c1	94	107	101	94	97
CC[n+]1ccc(/C=C/c2c[nH]c3ccccc23)cc1	106	114	102	103	116
Cc1cc(C(=O)CN2C(=O)NC3(CCCc4ccccc43)C2=O)c(C)n1Cc1cccs1 (stereo unspecified)	104	103	106	100	113
Cc1ccc2c(c1)C1CN(C)CCC1N2C(=O)c1ccc(Cl)c(S(=O)(=O)N2CCOCC2)c1 (stereo unspecified)	90	112	111	150*	170
O=C(NC(=S)NNC(=O)c1ccccc1O)c1cccs1	110	91	96	91	100
Oc1c(Br)cc(Br)cc1/C=N/c1nc2c(s1)CCCC2	47*[may fluoresce violet]	?	15	103	90
O=c1oc(-c2ccccc2)nc2sc3c(c12)CCCC3	18*[may fluoresce violet]	?	?	?	?
N=c1c(C(=O)NCc2ccc(F)cc2)cc2c(=O)n3ccccc3nc2n1CC1CCCO1 (stereo unspecified)	77	?	.	103	256*[may fluoresce violet]
Oc1c(Br)cc(Br)cc1C=Nc1cccc2ncccc12	81	65	70	191*	92
SMILES	RPL19A-GFP yeast	CIT2-GFP yeast	AGP1 TOR yeast	LAP4-GFP MLPCN	MEP2-GFP yeast
CCOc1ccccc1NC(=O)COC(=O)COc1c(Cl)cc(Cl)c2ccc(C)nc12	96	95	104	104	93
CCO[C@@H]1OC(C(=O)N2CCN(C)CC2)=C[C@H](c2coc3ccccc3c2=O)[C@H]1CCCO	95	67	78	126	92
COc1ccccc1C1Nc2ccccc2NC2=C1C(=O)CC(C)(C)C2 (stereo unspecified)	38*[may fluoresce violet]	?	?	95	627*[may fluoresce violet]
CCN(CCCNC(=O)C1CCN(C(=O)c2cc3sccc3n2C)CC1)Cc1ccccc1	44*[may fluoresce violet]	?	?	107	283*[may fluoresce violet]
Cc1ccc(C(=O)OC2CCN(c3ccc([N+](=O)[O-])cc3)CC2)cc1	42*[may fluoresce violet]	?	?	?	239*[may fluoresce violet]
c1cnc2c(SCc3ccc(-c4nnco4)cc3)cccc2c1	.	106	43	104	195*
CCOc1ccc(S(=O)(=O)N2CCC(C(=O)NCc3ccncc3)CC2)cc1	109	104	106	94	92
Cc1ccc(NC(=O)c2cc(-c3ccc4c(c3)OCO4)on2)cc1C	104	106	104	101	106
COc1cccc(OCc2nnc(SCC(=O)OC3CCCCC3)n2C)c1	63	?	?	90	228*[may fluoresce violet]
COC(=O)c1ccccc1C(=O)N1CCOCCN(C(=O)c2ccccc2C(=O)OC)CCOCC1	31*[may fluoresce violet]	?	?	68	188*[may fluoresce violet]
CCc1ccc(-c2cc3c(=O)n(CC(=O)NCCCN4CCN(C)CC4)ncn3n2)cc1	92	91	88	93	90
CCCN1C(=O)c2cc(C(=O)Nc3ccc(OC)cc3OC)ccc2C1Nc1ccc(OC)cc1OC (stereo unspecified)	76	?	16	77	261*[may fluoresce violet]
COc1ccccc1C(=O)NC(=O)COC(=O)CNC(=O)c1ccccc1F	100	96	96	93	101
Cc1cc(-c2csc3nc[nH]c(=S)c23)cc(C)c1C	97	100	134	142	185*
CC(=O)N/C(N)=N/c1nc2cc(C)ccc2o1	19*[may fluoresce violet]	?	?	70	?
O=C(CN(C1CCCCC1)S(=O)(=O)c1ccccc1)N1CCCC1	104	94	97	97	107
O=C(CNCC(=O)Nc1ccc(F)c(F)c1F)Nc1ccc(F)c(F)c1F	100	96	90	88	95
Cc1nn(C)c(C(=O)Sc2cccc(Cl)c2)c1[N+](=O)[O-]	107	103	110	154*	97
Cc1ccc(CO/N=C/c2c(O)cc(C)oc2=O)cc1	99	98	89	164*	99
